# Experimental data taken from PubChem BioAssay.
# The source made the active and inactive calls.
# Experiments:
# [1] = system: Human papillomavirus type 1a protein E7 (residues 44-93); test: HPV1a E7 fragment binders on microarrays, primary screen, biochemical, small-molecule microarray, residues 44-93, 635 nm fluorescence (AID 1108); conditions: small-molecule microarray binding, fluorescence 635 nm; higher = more signal;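 note: E7 fragment applied at 1 µg/mL in TBST for 1 h at 4 C; score combines spot fluorescence with its signal to noise ratio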
# [2] = modulators of HCV replicon luciferase signal, primary screen, HCV replication inhibitor project, Huh7 cells, luciferase reporter (AID 1109); conditions: 48 h, higher = more signal;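 note: huh7 hepatoma cells harbouring a luciferase neomycin HCV replicon reporter; luciferase luminescence as measure of HCV replicon replication; test concentration not given here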
# [3] = molecular target: Left-right determination factor 2 (Homo sapiens) (UniProt O00292); test: LEFTY2 binders on small-molecule microarrays, primary screen, biochemical, small-molecule microarray, 635 nm fluorescence scan (AID 1110); conditions: LEFTY2 binding, higher = more signal
# [4] = molecular target: Calmodulin-1 (Homo sapiens) (UniProt P0DP23); test: CALM1 binders on microarrays, EGTA buffer, profiling panel, biochemical, small-molecule microarray, Cy5-labelled CALM1 (AID 1111); conditions: Cy5-CALM1 binding fluorescence, higher = more signal;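 note: labelled calmodulin applied in Tris saline Tween buffer holding calcium plus EGTA and DTT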
# [5] = molecular target: Calmodulin-1 (Homo sapiens) (UniProt P0DP23); test: calcium-bound CALM1 binders on microarrays, profiling panel, artefact control for SMM control-protein annotation, biochemical, small-molecule microarray, Cy5-labelled CALM1, plus calcium (AID 1112); conditions: Cy5-CALM1 binding fluorescence, higher = more signal;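 note: score merges spot fluorescence with signal to noise from triplicate slides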
# [6] = small-molecule microarray binders of probe aWnt5a, primary screen, biochemical, biotinylated probe, 635/667 nm fluorescence (AID 1113); conditions: higher = more signal;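 note: score merges 667 nm fluorescence intensity with signal-to-noise per printed feature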
# [7] = small-molecule microarray binders of probe aShh, primary screen, biochemical, biotinylated probe, 635/667 nm fluorescence (AID 1114); conditions: higher = more signal;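 note: probe is biotin-labelled aShh protein from a stem cell growth factor screen; measures binding of labelled protein to compounds printed on the slide; score merges feature fluorescence at 667 nm with signal-to-noise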
# [8] = small-molecule microarray binders of probe aNog, primary screen, biochemical, biotinylated probe, 635/667 nm fluorescence (AID 1115); conditions: higher = more signal;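 note: probe is biotinylated aNog protein used at 0.15 µg/mL for 1 h at 4 C; z-score combines 667 nm fluorescence of each spot with its signal to noise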
# [9] = molecular target: Torsin-1A-interacting protein 1 (Homo sapiens) (UniProt Q5JTV8); test: LAP1 binders from COS7 cell lysate, primary screen, small-molecule microarray, 635/667 nm fluorescence (AID 1116); conditions: COS7-hLAP1 lysate binding, 635 nm fluorescence, higher = more signal
# [10] = molecular target: Alpha-bungarotoxin (Bungarus multicinctus) (UniProt P60615); test: alpha-bungarotoxin binders on microarray, profiling panel, artefact control for SMM control protein annotation, biochemical, small-molecule microarray, Alexa647 label, 635/667 nm fluorescence (AID 1117); conditions: alpha-BTX-A647 binding fluorescence, higher = more signal
# Albumin (Bos taurus) = Albumin (Bos taurus) (UniProt P02769); test: bovine serum albumin binders on microarray, profiling panel, artefact control for SMM control protein annotation, biochemical, small-molecule microarray, Alexa647 label, 635/667 nm fluorescence (AID 1118); conditions: BSA-A647 binding, fluorescence 635 nm, higher = more signal;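 note: score merges 667 nm emission intensity and signal-to-noise per printed compound spot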
# [11] = small-molecule microarray binders of probe aXIP, primary screen, biochemical, NeuroSMM set, 635/667 nm fluorescence (AID 1119); conditions: higher = more signal, called active from +8 up or from −8 down;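 note: probe is the protein aXip251-270 applied at 1 µg/mL to compound-printed slides; binding of probe to printed compounds measured as 667 nm fluorescence plus signal to noise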
# [12] = small-molecule binders of probe aNOTCH3, primary screen, biochemical, small-molecule microarray, 635/667 nm fluorescence (AID 1120); conditions: higher = more signal;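 note: probe is a biotin-tagged antibody raised against NOTCH3 rather than NOTCH3 protein; score merges spot fluorescence near 667 nm with spot signal to noise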
# [13] = small-molecule binders of probe aNOTCH2, primary screen, biochemical, small-molecule microarray, 635/667 nm fluorescence (AID 1121); conditions: higher = more signal;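 note: score merges feature fluorescence read at 667 nm with its signal to noise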
# [14] = molecular target: Carbonic anhydrase 2 (Homo sapiens) (UniProt P00918); test: CAII small-molecule binders, profiling panel, biochemical, small-molecule microarray, Alexa647-labelled CAII (AID 1122); conditions: CAII-A647 binding fluorescence, higher = more signal
# [15] = COS7 lysate on small-molecule microarray, probe aHis, 635 nm (AID 1123); conditions: COS7 cell lysate, fluorescence, higher = more signal;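 note: z-score combines 667nm fluorescence intensity with signal-to-noise per printed compound spot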
# [16] = compound binding in COS7 lysate, probe aLAP1, primary screen, cell lysate, small-molecule microarray (AID 1124); conditions: probe aLAP1, fluorescence, higher = more signal;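 note: lysate comes from COS7 cells expressing LAP1 and is applied at 0.3 µg/mL; score merges spot fluorescence near 667 nm with signal-to-noise over triplicate slides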
# Sam68 (KHDRBS1) = test: Sam68 small-molecule binders, primary screen, biochemical, small-molecule microarray, 635 nm fluorescence (AID 1125); conditions: small-molecule microarray binding, higher = more signal;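 note: score merges 667 nm channel intensity with signal to noise over triplicate slides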
# [17] = system: Chordin-like protein 2 (CHRDL2); test: CHRDL2 small-molecule binders, primary screen, biochemical, small-molecule microarray, 635 nm fluorescence (AID 1126); conditions: small-molecule microarray binding, fluorescence 635 nm; higher = more signal;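 note: printed compound slides probed with Chrdl2 protein at 4 µg/mL for 1 h at 4 C; score merges 667 nm emission intensity with signal to noise over three replicate slides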
# [18] = molecular target: Concanavalin-A (Canavalia ensiformis) (UniProt P02866); test: ConA small-molecule binders, primary screen, artefact control for SMM control protein annotation, biochemical, small-molecule microarray, Alexa647 label, 635 nm (AID 1127); conditions: ConA-A647 binding fluorescence, higher = more signal;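 note: z combines 667 nm emission intensity with signal-to-noise across three replicate slides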
# Chain of Concanavalin-A (Canavalia ensiformis) (P02866 whole entry, looked up): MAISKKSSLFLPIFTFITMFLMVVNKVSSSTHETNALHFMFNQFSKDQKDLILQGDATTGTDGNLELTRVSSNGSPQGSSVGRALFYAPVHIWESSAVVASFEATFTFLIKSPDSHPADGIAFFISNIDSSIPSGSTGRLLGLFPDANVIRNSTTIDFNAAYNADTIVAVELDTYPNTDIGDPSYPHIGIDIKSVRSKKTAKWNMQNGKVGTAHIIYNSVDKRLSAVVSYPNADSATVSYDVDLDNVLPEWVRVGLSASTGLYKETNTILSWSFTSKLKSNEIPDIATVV
# Chain of Alpha-bungarotoxin (Bungarus multicinctus) (P60615 whole entry, looked up): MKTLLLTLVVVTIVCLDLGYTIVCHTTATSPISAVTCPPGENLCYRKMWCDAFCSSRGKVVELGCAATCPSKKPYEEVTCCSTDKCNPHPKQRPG
# Chain of Torsin-1A-interacting protein 1 (Homo sapiens) (Q5JTV8 whole entry, looked up): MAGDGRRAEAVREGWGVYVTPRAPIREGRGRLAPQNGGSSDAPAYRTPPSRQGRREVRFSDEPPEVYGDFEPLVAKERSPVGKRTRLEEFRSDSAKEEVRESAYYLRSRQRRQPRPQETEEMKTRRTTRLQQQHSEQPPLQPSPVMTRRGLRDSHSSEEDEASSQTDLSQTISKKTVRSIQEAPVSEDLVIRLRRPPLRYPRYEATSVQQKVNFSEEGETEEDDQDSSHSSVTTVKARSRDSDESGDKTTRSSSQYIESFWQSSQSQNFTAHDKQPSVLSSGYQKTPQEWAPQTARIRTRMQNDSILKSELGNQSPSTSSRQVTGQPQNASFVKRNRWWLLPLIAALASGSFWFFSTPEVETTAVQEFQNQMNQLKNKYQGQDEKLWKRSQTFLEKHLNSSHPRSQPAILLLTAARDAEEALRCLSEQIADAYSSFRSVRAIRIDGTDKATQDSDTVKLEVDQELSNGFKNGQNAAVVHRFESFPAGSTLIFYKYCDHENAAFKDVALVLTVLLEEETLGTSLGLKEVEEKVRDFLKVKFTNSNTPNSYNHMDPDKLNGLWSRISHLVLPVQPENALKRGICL
# Chain of Albumin (Bos taurus) (P02769 whole entry, looked up): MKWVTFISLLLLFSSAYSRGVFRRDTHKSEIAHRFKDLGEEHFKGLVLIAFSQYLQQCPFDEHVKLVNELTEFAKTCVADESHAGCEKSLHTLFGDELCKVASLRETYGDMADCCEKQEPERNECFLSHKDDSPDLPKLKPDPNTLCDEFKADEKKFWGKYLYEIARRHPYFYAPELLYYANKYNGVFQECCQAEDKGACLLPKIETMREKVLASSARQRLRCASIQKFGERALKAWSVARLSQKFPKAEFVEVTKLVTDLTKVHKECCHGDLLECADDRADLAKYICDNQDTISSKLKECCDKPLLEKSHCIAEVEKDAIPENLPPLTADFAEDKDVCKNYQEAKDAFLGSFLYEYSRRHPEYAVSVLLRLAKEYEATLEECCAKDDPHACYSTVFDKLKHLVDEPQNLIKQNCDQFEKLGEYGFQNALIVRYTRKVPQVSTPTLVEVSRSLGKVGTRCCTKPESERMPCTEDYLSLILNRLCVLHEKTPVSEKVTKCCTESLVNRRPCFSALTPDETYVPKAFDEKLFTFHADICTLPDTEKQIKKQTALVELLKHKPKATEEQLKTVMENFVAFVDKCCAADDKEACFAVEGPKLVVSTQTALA
# Chain of Left-right determination factor 2 (Homo sapiens) (O00292 whole entry, looked up): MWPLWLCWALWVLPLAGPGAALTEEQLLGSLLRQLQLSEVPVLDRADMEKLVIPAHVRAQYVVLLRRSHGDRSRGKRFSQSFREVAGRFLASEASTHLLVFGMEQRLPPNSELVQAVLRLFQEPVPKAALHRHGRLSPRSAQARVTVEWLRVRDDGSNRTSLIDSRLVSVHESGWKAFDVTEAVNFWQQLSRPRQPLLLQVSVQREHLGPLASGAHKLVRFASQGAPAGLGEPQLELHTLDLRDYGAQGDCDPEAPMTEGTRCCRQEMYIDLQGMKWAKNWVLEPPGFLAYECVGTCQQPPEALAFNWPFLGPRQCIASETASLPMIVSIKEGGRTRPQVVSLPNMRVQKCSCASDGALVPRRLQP
SMILES,composite z-score [1],z-score [2],composite z-score [3],composite z-score [4],composite z-score [5],composite z-score [6],composite z-score [7],composite z-score [8],composite z-score [9],composite z-score [10],composite z-score (Albumin (Bos taurus)),composite Z-score [11],composite z-score [12],composite z-score [13],composite z-score [14],composite z-score [15],composite z-score [16],composite z-score (Sam68 (KHDRBS1)),composite z-score [17],composite z-score [18]
CCCCC(CC)C(O)C1C=CC2C(=O)N(c3ccccc3)C(=O)C2N1Nc1ccc(C#N)cc1 (stereo not given),1.44,-0.67,0.111,1.35,0.467,0.267,0.348,1.97,0.336,1.45,1.02,0.369 (inactive),0.64,0.353,0.595,2.21,0.664,1.13,0.0027,1.2
O=C(c1ccccc1)N1C(=O)[C@]2(Cc3ccccc31)N=C(c1ccc(OCCCO)cc1)O[C@@H]2c1ccccc1,1.44,-2.94,0.148,1.43,-0.165,-0.0758,0.108,-0.535,0.688,1.46,0.462,-0.129 (inactive),0.0691,-0.0928,0.204,2.7,0.356,1.29,0.371,1.13
CCCCC=C[C@@H](NC(=O)OCc1ccccc1Cl)c1ccccc1,1.4,-0.0468,0.39,1.35,1,1.08,1.97,3.06,0.28,0.922,0.997,-0.418 (inactive),1.74,0.825,0.526,2.65,0.0357,1.3,-0.747,1.13
CC(=O)N1CC2(CC2)CC1c1ccccc1 (stereo not given),0.753,0.677,0.171,0.107,0.0916,1.19,-0.227,2.15,0.791,-0.217,0.336,0.204 (inactive),0.77,0.172,0.671,1.88,0.562,0.913,0.0586,-0.0459
CO[C@H]1O[C@H](CO)[C@@H](OC(=O)CCc2ccccc2)[C@@H]2OC(=O)[C@@H](Cc3ccccc3)C/C=C/C[C@H](Cc3ccccc3)C(=O)O[C@@H]12,1.3,-1.97,0.0673,0.485,0.0529,-0.0802,0.772,0.156,-0.161,1.29,0.0544,-0.0061 (inactive),-0.0014,-0.0861,0.116,0.88,0.338,1.13,0.0642,0.6
COc1cc(OC)c(C(O)C2C=CC3C(=O)N(Cc4ccccc4)C(=O)C3N2n2cnnc2)cc1Br (stereo not given),1.36,-1.61,-0.6,0.181,0.595,0.0173,-0.131,0.665,0.781,0.871,0.725,-0.395 (inactive),0.056,-0.0398,0.377,1.64,0.953,1.2,-1.15,0.756
CN(C)c1ccc(C(O)C2C=CC3C(=O)NC(=O)C3N2Nc2ccccn2)cc1 (stereo not given),1.34,-0.125,0.883,-0.365,-0.733,-0.13,-0.154,0.213,-0.269,0.162,0.396,0.378 (inactive),-0.0419,0.046,0.788,0.718,0.282,0.711,0.987,0.372
NC(=O)[C@@]1(Cc2ccccc2)COC(c2ccc(OCCCO)cc2)=N1,0.404,1.84,-0.263,0.435,1.2,-0.0179,0.46,0.959,0.381,-0.0002,0.456,0.08 (inactive),-0.0647,0.513,0.815,2.91,-0.238,-0.442,-0.165,-0.978
